Assay outcomes: PubChem, National Center for Advancing Translational Sciences (NCATS)
DRD3 agonist – qHTS of D3 Dopamine Receptor Agonist: qHTS; D(3) dopamine receptor (Homo sapiens), P35462; D3R DiscoveRx beta-arrestin cells, luminescence, 90 min; max activation, %; 410,000 tested, 0.58% active; in the data active = max activation above about 30%; note: 0% is about no effect
Target sequence (P35462 whole entry, looked up): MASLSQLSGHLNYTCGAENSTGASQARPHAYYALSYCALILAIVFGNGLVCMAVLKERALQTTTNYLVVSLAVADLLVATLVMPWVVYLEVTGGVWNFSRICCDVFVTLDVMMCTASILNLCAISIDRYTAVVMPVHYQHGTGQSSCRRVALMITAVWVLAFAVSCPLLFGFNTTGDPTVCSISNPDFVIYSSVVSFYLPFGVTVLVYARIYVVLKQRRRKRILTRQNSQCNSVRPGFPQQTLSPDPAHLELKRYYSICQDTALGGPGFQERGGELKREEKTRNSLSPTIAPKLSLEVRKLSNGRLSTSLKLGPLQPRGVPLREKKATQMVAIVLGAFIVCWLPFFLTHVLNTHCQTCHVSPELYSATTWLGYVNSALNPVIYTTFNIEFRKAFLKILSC
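Cells at 1500/well, incubated overnight, then treated with pinned compounds (dopamine as control) for 90 min at 37 degrees C. DiscoveRx reagent added for 30 - 60 minutes at room temperature; luminescence read.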
Integrin act MD – qHTS for Activators of Integrin-Mediated Alleviation for Muscular Dystrophy | alpha7betagal myoblasts, beta-gal FDG fluorescence, 48 h | Potency, µM (highest dose often 38.3 µM), inactives show at the top dose activation, actives largely listed as activators | 350,000 tested, 0.064% active | AID 624291, 2012;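 note: potency is the fitted concentration of half-maximal effect; 100% = response of the positive control SU9516; nearly all actives have a fitted effect of over 60% in size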
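Alpha7betagal+/- myoblasts (passage 13) were plated 16-24 hr, then exposed to compounds (1:260 dilution of DMSO stock) for 48 hours at 37C. After MPER lysis, β-galactosidase reporter activity was read as FDG fluorescence (ex 480/em 540) after 30 minutes.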
CBFb RUNX1 block – qHTS Assay for Compounds Blocking the Interaction Between CBF-beta and RUNX1 for the Treatment of Acute Myeloid Leukemia; Runt-related transcription factor 1 (Homo sapiens) + Core-binding factor subunit beta …; AlphaScreen CBFb-His/RUNX1-biotin binding, biochemical; Potency, µM (top dose mostly 59.8 µM), for the others: at the highest dose activity, negative = inhibition, most hits filed as inhibitors; 230,000 tested, under 10 active; note: % of control where 0% means no effect
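Inhibition was taken as any reduction in AlphaScreen signal from the CBF-beta–RUNX1 pair (His and biotin tags, 30 nM each), measured after compound (15 min) and bead (90 min) incubations at room temperature.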
MBNL1 CUG block – qHTS Assay for Inhibitors of MBNL1-poly(CUG) RNA binding. TR-FRET MBNL1-His/biotin-(CUG)12 binding, 665/545 ratio. Potency, µM (highest dose often 57.5 µM), inactives show at the top dose activity change, negative = inhibition, hits mostly inhibitors. 280,000 tested, 0.036% active. AID 2675, 2010; active = well fitted inhibition curve with a large enough effect in the signal ratio, with a control signal flat, not every such curve was filed as active; inconclusive = small, poorly fitted or top-dose-only effect, or effect the other way, or a change in a side signal; inactive = no such curve, though single readings can be large or run the other way; the % refers to the signal ratio; note: potency is the fitted concentration of half-maximal effect; % is set by controls: 0 for no effect and ±100 for the full control effect
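Inhibition of protein-RNA binding appears as loss of TR-FRET between terbium anti-His antibody on MBNL1-His and streptavidin-XL665 on biotin-(CUG)12. Activity is normalized to buffer-only and uninhibited-complex controls.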
PTHR1 ag – qHTS for PTHR1 Agonists: Primary Screen; 410,000 tested, 0.075% active; Parathyroid hormone/parathyroid hormone-related peptide receptor (Homo sapiens), Q03431; HEK293 GP2 PTHR1 cells, GloSensor cAMP luminescence, 1 h; Potency, µM (titrated, usually from 115 µM), for the others: at the highest dose activation, most hits filed as activators; note: potency is the fitted concentration of half-maximal effect; nearly all actives have a fitted effect of over 55% in size
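HEK-293-derived GP2 cells expressing PTHR1 and a GloSensor cAMP reporter, 3,000/well, plated overnight, given luciferin plus IBMX (each 0.5 mM as added) for 1 h at 37 °C, then compound for 1 h at 37 °C. Luminescence was read after 15 min at room temperature.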
DRD3 antagonist – qHTS of D3 Dopamine Receptor Antagonist: qHTS | D3R cells, DiscoveRx beta-arrestin luminescence, antagonist mode; active compounds read low | D(3) dopamine receptor (Homo sapiens), P35462 | max response, negative = inhibition, % | AID 652054, 2013 | 360,000 tested, 2.5% active; in the data active = max response below about -50%; inconclusive = no clear call, values can overlap the other calls; note: % is set by controls: 0 for no effect and ±100 for the full control effect
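Cells expressing the human receptor were seeded at 1500 cells/well, incubated overnight at 37 degrees C in 5% CO2, then exposed to library compounds with dopamine controls for 90 minutes at 37 degrees C before luminescent detection.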
Active calls of the source: *; i = inactive; ? = inconclusive; . = no result given; [ ] = another dose, or the depositor's remark. This is a sample that favours compounds with a hit; in the whole collection about 2.8% have one here. Unless noted, calls come from the whole dose curve; as a rule, active = well fitted curve in the direction sought with a large enough effect; inconclusive = small, poorly fitted or top-dose-only effect, or another doubt; inactive = no such curve, though single readings can be large; an effect the other way counts as inactive or inconclusive.

SMILES	DRD3 agonist	Integrin act MD	CBFb RUNX1 block	MBNL1 CUG block	PTHR1 ag	DRD3 antagonist
CC(C)NC(=O)C1(C#N)C=C1c1ccccc1 (stereo not drawn)	-6	.	.	.	-23%	0
O=S(=O)(Nc1cc(Sc2ncn[nH]2)c(O)c2ccccc12)c1ccccc1	-5	-68%	2%	?	-70%	-100*
O=C(CSc1nnc(Nc2ccccc2F)s1)NCc1ccco1	-14	13%	-21%	3%	i	-59*
CCC(C(=O)NCCc1ccc(C)cc1)n1nc(C)c2c(C)n(-c3ccccc3)nc2c1=O (stereo not drawn)	-11	16%	.	-4%	-53%	-79*
CC(C)(C)n1nnnc1C(c1ccccc1)N1CCN(c2ccccc2)CC1 (stereo not drawn)	-7	.	.	.	-11%	0
COc1ccc(CCCNC(=O)C2(C)Cc3c(-c4ccc5c(c4)OCO5)ccnc3O2)cc1 (stereo not drawn)	3	.	.	.	i	0
Cc1cccc(OCc2nn[nH]n2)c1C	68*	11%	.	-2%	?	-12
c1ccc(-c2nc(N3CCCCC3)nc3ccccc23)cc1	3	20%	7%	?	i	-21
N#Cc1ccc(COC(=O)c2ccc(N3CCCC3)c([N+](=O)[O-])c2)cc1	-16	2%	?	12%	-11%	-8
Cc1cc(C)n(CC(=O)c2ccc(Cl)cc2)n1	1	11%	-15%	-16%	i	15
O=C(CSc1ccc2c(c1)OCCO2)Nc1ccc2c(c1)OCO2	-3	4%	1%	-5%	-14%[57.5 µM]	5
COc1ccc(-c2noc3c2-c2nc(-c4cccc(C)c4)sc2CC3)cc1	59*	4%	.	6%	-7%	45
COc1ccc2oc(=O)c(/C(N)=N/NC(=O)c3ccncc3)cc2c1	14	28%	.	?	i	5
Cc1cccc(N=Cc2cc3c(cc2[N+](=O)[O-])OCO3)c1	-1	-1%	-25%	?	i	-18
O=C(OC1CC2CC1[C@H]1CCCCN1C2=O)N1CCN(S(=O)(=O)c2ccccc2)CC1 (stereo partly drawn)	2	.	.	.	-18%	-53*
CCCCC(=O)N(Cc1ccc(-c2ccccc2-c2nn[nH]n2)cc1)[C@@H](C(=O)O)C(C)C	-9	.	.	.	.	.
COc1cc(CN2CCc3ccccc3C2)ccc1O	-22	-52%	-3%	.	-40%	-90*
COc1cc(/C=N/Nc2nc3c(c(=O)n(C)c(=O)n3C)n2Cc2ccccc2)ccc1OC(=O)c1ccco1	66*	-47%	-11%	-11%	-47%	57
CN(CC(=O)NCCc1ccccc1)S(=O)(=O)c1ccc(Br)s1	-30	?	.	12%	-20%	-78*
CCN(CC)CCCOC(=O)C(c1ccccc1)c1ccccc1	-53	-14%	4%	10%	i	-85*
C=CCNC(=S)NC(=O)c1ccc(C)c(Br)c1	-1	26%	-7%	-6%	-25%	19
COc1ccccc1C1CCN(Cc2ccccc2)CC1	-24	-11%	.	-7%	?	-116*
COc1ccccc1CNCC(O)(c1ccc(Cl)cc1)c1ccc(Cl)cc1	-18	-55%	-3%	2%	i	-83*
CCOC(=O)Cn1c(CN2CCN(C(c3ccccc3)c3ccccc3)CC2)nc2c1c(=O)n(C)c(=O)n2C	-12	-8%	7%	?	-2%	5
Cc1oc(-c2ccccc2Cl)nc1CSc1nc2c(c(=O)[nH]1)CCCC2	30*	13%	-2%	4%	-7%	113
SMILES	DRD3 agonist	Integrin act MD	CBFb RUNX1 block	MBNL1 CUG block	PTHR1 ag	DRD3 antagonist
CC[C@@H](C(=O)[C@@H](C)[C@@H](O)[C@H](C)CCc1ccc(C)c(O)c1C(=O)O)[C@H]1O[C@](CC)([C@H]2CC[C@](O)(CC)[C@H](C)O2)C[C@@H]1C	208*	.	.	1%	-55%	275
Cc1ccc(-n2ncc(C#N)c2/N=C/N2CCN(C)CC2)cc1	2	-2%	-2%	5%	i	-76*
C/C=C(\C)C(=O)NCCN1C2=NC[C@H](Cc3ccccc3)N2C[C@H]1Cc1ccc(O)cc1	-14	-5%	10%	-11%	-11%	3
CCn1cc(CNCc2cn(C)nc2-c2ccc(C3CCCCC3)cc2)cn1	-2	-31%	8%	-1%	-7%	11
CCN(C(=O)COC(=O)c1ccc2ccccc2n1)c1c(N)n(Cc2ccccc2)c(=O)[nH]c1=O	-1	1%	.	.	-24%	-1
CC(C)CC1Nc2ncnc(N3CCCCC3)c2N(Cc2ccccc2)C1=O (stereo not drawn)	-24	2%	.	.	2%	-4
Cc1nn(CC(=O)NCCCN2CCN(Cc3ccccc3)CC2)c(=O)c2cc(-c3ccccc3)nn12	-17	-37%	.	-3%	-6%	-66*
O=C1c2ccccc2C2N1CCCN2C(=O)c1sc2ccccc2c1Cl (stereo not drawn)	6	5%	.	.	-47%	52
COCCN(C(=O)COC(=O)c1cnc(C)cn1)c1c(N)n(Cc2ccccc2)c(=O)[nH]c1=O	-13	11%	.	.	-2%	-77*
O=C(CCCN1C(=O)c2ccccc2C1=O)Nc1nnc(C2CC2)s1	21	11%	5%	5%	i	5
Cc1ccc(C)c(Cn2nnc3c(=O)[nH]c(C4CCN(C(=O)c5ccco5)CC4)nc32)c1	1	22%	.	-4%	i	29
COc1cccc(N2CCN(C(=O)c3ccc4c(Cl)c5c(nc4c3)CCCC5)CC2)c1	14	.	.	.	-25%	.
C#CC(=O)N(c1ccc(OC)cc1OC)C(C(=O)NC1CCCC1)c1cccs1 (stereo not drawn)	-7	-68%	1%	-13%	-93%	-51*
CCc1ccc(NC(=S)NCC2CCCN2CC)cc1 (stereo not drawn)	-27	0%	6%	-2%	i	-75*
CC(C)COCc1ccc(O)c2ncccc12	-15	-64%	-2%	16%	-4%	?
CCC(C(=O)N1CCN(c2ccccc2)CC1)n1nc(C)c2sc3ccccc3c2c1=O (stereo not drawn)	2	.	.	.	-5%	.
CCCOc1ccc(C2C3=C(Nc4nc(N)[nH]c(=O)c42)c2ccccc2C3=O)cc1 (stereo not drawn)	-9	-36%	-17%	?	-10%	-55*
